Bioassay records: PubChem, National Center for Advancing Translational Sciences (NCATS)
Compounds with a hit are over-represented: about 8% of the library has one in this group of screens.
SARS PLpro yeast = qHTS of Yeast-based Assay for SARS-CoV PLP. 330,000 tested, 0.19% active. Potency, µM (highest dose often 32.9 µM), hits mostly activators. AID 485353, 2010. S. cerevisiae expressing SARS-CoV PLpro, growth rescue; calls by dose curve; note: nearly all actives have a fitted effect of over 55% in size
HCV inhibitor = qHTS Assay for Inhibitors of Hepatitis C Virus (HCV); Huh7.5.1 HCVcc-Cre infection, luciferase reporter, 44 h; Potency, µM (titrated, usually from 41.8 µM), most hits filed as inhibitors; 340,000 tested, 3.4% active
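Whole-lifecycle infectious HCVcc-Cre system; cells 1,000/well, compound then virus (~0.5 moi) added 4 h after plating, 44 h culture. Luciferase read 15 sec following 15 min substrate incubation, room temp.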
FMDV inh = High Throughput Screening for Foot and Mouth Disease Virus Antivirals | Potency, µM (top dose mostly 57.9 µM), hits mostly inhibitors | 410,000 tested, 1.2% active | FMDV antiviral cell-based qHTS | AID 1159524, 2015; calls by dose curve; tested in HEK293T cells; note: read-out not given here; nearly all actives have a fitted effect of over 45% in size
MARV entry inh = qHTS for inhibitors of binding or entry into cells for Marburg Virus | Marburg virus pseudotyped entry inhibition, cell reporter | Potency, µM (highest dose often 37.8 µM), most hits filed as inhibitors | 300,000 tested, 1.8% active | AID 540276, 2011; calls by dose curve; tested in HEK293 cells
Lassa entry inh = qHTS for Inhibitors of binding or entry into cells for Lassa Virus; Lassa virus pseudotype entry inhibition, cell reporter; Potency, µM (titrated, usually from 37.9 µM), most hits filed as inhibitors; 300,000 tested, 1.2% active; AID 540256, 2011; calls by dose curve; tested in HEK293 cells; note: nearly all actives have a fitted effect of over 50% in size
HCMV inh = qHTS Assay for inhibitors of the human cytomegalovirus (HCMV). HFF cells, HCMV-luciferase reporter, 72 h; hits give low values. activity change, negative = inhibition, % at 57.5 µM. 410,000 tested, 4.5% active. AID 1259415, 2018; in the data active = activity change below about -60%; inconclusive = no clear call, values can overlap the other calls; inactive = above about -39%
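Inhibition of viral replication was scored as loss of reporter luminescence in HFFs infected with HCMV-luciferase (MOI 1 PFU/cell) for 72 h; compounds tested at 2 doses, normalized to buffer and Salinomycin controls.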
HCV inh confirm = qHTS Assay for Inhibitors of Hepatitis C Virus (HCV): Confirmation Assay for Cherry-picked Compounds; shares compounds with HCV inhibitor; HCVcc-Cre infectious virus cell assay, luciferase, inhibition; Potency, µM (top dose mostly 41.8 µM), most hits filed as inhibitors; 640 tested, 78% active; note: nearly all actives have a fitted effect of over 80% in size
HCV cytotox = qHTS Assay for Inhibitors of Hepatitis C Virus (HCV): Cytotoxicity Counterscreen for Cherry-picked Compounds; Potency, µM (series often up to 41.8 µM), usual class: inhibitors; shares compounds with HCV inhibitor; AID 720576, 2013; 640 tested, 22% active; HCV host cell line cytotoxicity counterscreen;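 note: 44 h compound exposure; nearly all actives have a fitted effect of over 55% in size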
Large screens that a line does not name were inactive (follow-up assays come after a bar, where shown). Unless noted, calls come from the whole dose curve; as a rule, active = well fitted curve in the direction sought with a large enough effect; inconclusive = small, poorly fitted or top-dose-only effect, or another doubt; inactive = no such curve, though single readings can be large; an effect the other way counts as inactive or inconclusive.

CN1CCN(c2ccc(CNS(=O)(=O)Cc3cccc(C(F)(F)F)c3)cc2)CC1	SARS PLpro yeast inconclusive, HCV inhibitor 5.6µM, FMDV inh inconclusive, HCMV inh inconclusive (no result: MARV entry inh, Lassa entry inh) | HCV inh confirm 5.6µM | HCV cytotox 2.5µM
Cc1ccc(N(C(=O)CCl)C(C(=O)NC2CCCCC2)c2cccnc2)cc1C (centres undefined)	HCV inhibitor 0.89µM, FMDV inh 7.9µM, MARV entry inh inconclusive, Lassa entry inh 7.9µM, HCMV inh -99 | HCV inh confirm 0.5µM | HCV cytotox 0.4µM
COc1cc(OC)c(NC(=O)C(=O)CC(=O)c2ccc(C)cc2C)cc1Cl	HCV inhibitor 3.5µM, MARV entry inh inconclusive, Lassa entry inh 8.2µM | HCV inh confirm 14µM | HCV cytotox inactive
NC(=S)NN=Cc1nccc2ccccc12	HCV inhibitor 2.82µM, MARV entry inh inconclusive, Lassa entry inh inconclusive, HCMV inh -98.0 (no result: SARS PLpro yeast) | HCV inh confirm 6.28µM | HCV cytotox inconclusive
Fc1ccc(C(c2nnnn2Cc2cccs2)N2CCN(C3CCCC3)CC2)cc1 (centres undefined)	HCV inhibitor inconclusive, FMDV inh inconclusive, MARV entry inh inconclusive, Lassa entry inh inconclusive | HCV inh confirm inactive | HCV cytotox inactive
CCOC(=O)Nc1ccc(NCc2ccc(F)cc2)nc1N	HCV inhibitor 0.891µM, MARV entry inh inconclusive, Lassa entry inh inconclusive (no result: SARS PLpro yeast) | HCV inh confirm inactive | HCV cytotox inactive
O=S(=O)(Nc1ccc2nc(C(F)(F)F)[nH]c2c1)c1ccccc1	HCV inhibitor inconclusive, Lassa entry inh inconclusive, HCMV inh inconclusive (no result: FMDV inh)
CCC(CO)Oc1cc(NC(=O)c2ccc(C)cc2)c2ncn(C(C)C)c2c1 (centres undefined)	HCV inhibitor inconclusive (no result: MARV entry inh, Lassa entry inh) | HCV inh confirm inconclusive | HCV cytotox inactive
CC(NC(=O)c1cc2c(=O)n3ccccc3nc2n(CC2CCCO2)c1=N)c1ccccc1 (centres undefined)	HCV inhibitor 2.24µM (no result: Lassa entry inh) | HCV inh confirm 11.2µM | HCV cytotox inactive
CCOc1ccccc1C(=O)Nc1ccc2nc(N3CCN(c4ncccn4)CC3)cc(C)c2c1	HCV inhibitor 2.24µM, FMDV inh 8.91µM, MARV entry inh 13µM, Lassa entry inh inconclusive (no result: SARS PLpro yeast, HCMV inh) | HCV inh confirm 4.99µM | HCV cytotox inactive
CCOc1cccc2sc(N(CCCN(C)C)C(=O)c3ccc(S(=O)(=O)N(C)Cc4ccccc4)cc3)nc12	HCV inhibitor 5.01µM, FMDV inh inconclusive, MARV entry inh inconclusive, Lassa entry inh inconclusive, HCMV inh inconclusive | HCV inh confirm 14.1µM | HCV cytotox inactive
O=C1COc2cc(S(=O)(=O)CCC(=O)N3CCN(c4cccc(Cl)c4)CC3)c(Cl)cc2N1	FMDV inh inconclusive, HCMV inh inconclusive (no result: SARS PLpro yeast, HCV inhibitor, MARV entry inh)
FC(F)(F)c1nc(-c2cccs2)ncc1-c1nnnn1-c1ccc(Cl)cc1	HCV inhibitor 5.01µM, FMDV inh 11.2µM, MARV entry inh inconclusive, Lassa entry inh 16.4µM, HCMV inh -60.5 | HCV inh confirm 6.28µM | HCV cytotox inactive
COc1cccc(C(=O)Nc2ccc3nc(N4CCOCC4)cc(C)c3c2)c1	HCV inhibitor inconclusive (no result: MARV entry inh, Lassa entry inh) | HCV inh confirm 2.8µM | HCV cytotox inactive
Cc1nn2c(=O)cc(COC(=O)Cc3ccccc3)nc2s1	none (no result: SARS PLpro yeast, HCV inhibitor, MARV entry inh)
Cc1ccc(OCCn2cc(/C(N)=N/O)c3ccccc32)cc1C	HCV inhibitor inconclusive, FMDV inh inconclusive
O=C(Nc1ccc(Cl)cc1)N[C@@H]1c2c(ccc3ccccc23)OC[C@@H]1CO	HCV inhibitor inconclusive, MARV entry inh inconclusive, HCMV inh inconclusive | HCV inh confirm inconclusive | HCV cytotox inconclusive
COc1cc(/C=N/n2c(-c3ccccc3)n[nH]c2=S)cc(OC)c1OC	MARV entry inh inconclusive, Lassa entry inh inconclusive
COc1cc(/C=N/NC(=O)c2ccc(CN3C(=O)c4cccc5cccc3c45)cc2)cc(OC)c1O	HCV inhibitor inconclusive (no result: MARV entry inh, Lassa entry inh) | HCV inh confirm inconclusive | HCV cytotox inactive
CN(C)S(=O)(=O)c1ccc(N2CCCC2)c(C(=O)Nc2nc3ccc(F)cc3s2)c1	HCV inhibitor 7.9µM, MARV entry inh inconclusive | HCV inh confirm inconclusive | HCV cytotox inactive
